From PubChem BioAssay AID1578 (Sanford-Burnham Center for Chemical Genomics, 2009)
Among all 290,000 compounds or so, about 3,000 (1%) were called active. The full list was thinned out, with actives kept by preference. A number with no mark means an inactive call. Cut-off read from the data, not from the text of the source: active = inhibition mostly above about 36% (no sharp cut-off); inactive = mostly below about 34%.

Assay: NOD1 signaling inhibitors, primary screen, cell-based, luminescence, uHTS (AID 1578);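 note: HEK-293T reporter cells stimulated with the NOD1 agonist gamma-tri-DAP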
Conditions: NOD1-driven NF-kB luciferase reporter cells, at 4 µM, active compounds read high

Row | SMILES | inhibition
1 | Nc1nc(NCC(=O)O)nc(NCc2ccccc2)c1[N+](=O)[O-] | -13.3%
2 | Cc1ccc(C)n1-n1c(C)nc2sc(-c3ccccc3)cc2c1=O | -14.6%
3 | O=C(NCCCN1CCN(c2ccccc2F)CC1)C1CC(=O)N(C2CCCC2)C1 (stereo not drawn) | 14.3%
4 | COc1ccc(/C=C2\Sc3ccc(C(=O)NCc4cccnc4)cc3N(C)C2=O)cc1OC | 42.3% (active)
5 | CCOC(=O)N1CCN(C(=O)c2cc3cc(OC)c(OC)cc3[nH]2)CC1 | -3.4%
6 | CCC(=O)NC(=S)Nc1ccccc1C(=O)NC1CCCCC1 | -10.9%
7 | CO/N=C/c1ccc(Sc2ccc(C)cc2)c([N+](=O)[O-])c1 | 7.3%
8 | CN(Cc1ccc(Cl)s1)C(=O)CCl | 99.8% (active)
9 | Cc1cc(C=C2C(=O)c3ccccc3C2=O)c(C)n1-c1ccccc1 | 32.4%
10 | O=C(CCN1C(=O)[C@@H]2Cc3ccccc3CN2C1=O)NCc1ccc(Cl)cc1 | -7.8%
11 | Cc1ccc(-c2nnn(CC(=O)N(CCN3CCOCC3)C(C(=O)NC(C)(C)C)c3ccc(C)o3)n2)cc1 (stereo not drawn) | -14.8%
12 | CCOC(=O)N1C/C(=C\c2ccccc2)C(=O)/C(=C/c2ccccc2)C1 | 41.1% (active)
13 | O=C(CCN1CCN(Cc2ccccc2)CC1)Nc1ccccc1Cl | -19.8%
14 | c1ccc2oc(C3=NNC(=NC4CC4)SC3)cc2c1 | 86.6% (active)
15 | CCOC(=O)N1CCN(C(=O)CSc2ccc3nnc(-c4cccnc4)n3n2)CC1 | -22.3%
16 | CC(Sc1nc(-c2ccccc2)cc(C(F)(F)F)n1)C(=O)N1CCCC1 (stereo not drawn) | -30.7%
17 | Nc1ccccc1Nc1cc(-c2ccccc2)[nH]n1 | 48.4% (active)
18 | COC(=O)CC1(C(=O)OC)Oc2ccc(Br)cc2C(=O)N1c1cc(Cl)cc(Cl)c1 (stereo not drawn) | -11.1%
19 | Cc1cccc(NC(=O)C2COc3ccccc3O2)c1 (stereo not drawn) | -23%
20 | Cc1ccc(CNC(=O)C2CCN(S(=O)(=O)c3ccc(Br)s3)CC2)cc1 | 16%
21 | O=C(C(=O)N1CCOCC1)c1cn(CCOc2ccccc2)c2ccccc12 | 1%
22 | Cc1ccc(CNC(=O)c2ccccc2NS(=O)(=O)c2ccc(Cl)nc2)cc1 | 5.6%
23 | N/C(=N\NC(=O)c1sccc1OCc1ccc(Cl)cc1Cl)c1ccccn1 | -6%
24 | COc1ccccc1C(=O)NNC(=O)C1CCCO1 (stereo not drawn) | -10.6%
25 | O=S(=O)(c1ccc(S(=O)(=O)n2cnc3ccccc32)cc1)N1CCCCCC1 | 8.9%
26 | COc1cc(C(C(=O)NC2CCCCC2)N(Cc2ccco2)C(=O)c2cnccn2)cc(OC)c1OC (stereo not drawn) | -34.1%
27 | Cc1ccccc1NC(=O)Cc1nc(COC(=O)c2cc(Cl)ccc2O)cs1 | -19.6%
28 | CC(C)(C)C1=NN(c2ccc([N+](=O)[O-])cc2)C(c2ccccc2)C1 (stereo not drawn) | -37.3%
